DYRK1A inh – blocks rat Dyrk1A kinase activity | ADP-Glo luminescence, NFATc1 peptide | actives 0.43% (n = 310,000) | AID 504441 | inhibition, % at 12.5 µM | Q63470; in the data active = inhibition above about 50%
CDK5 inh – inhibitors of human CDK5/p35 kinase. actives 0.01% (n = 330,000). Q00535+Q15078. inhibition, % at 10 µM. Recombinant CDK5/p35, ADP-Glo luminescence, 60 min. AID 488839;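 active = highest replicate inhibition of at least 50% and at least 75% of replicates reaching 50%; inconclusive = only one of the two criteria met; inactive = both criteria failed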
Rtt109 HAT inh – C. albicans Rtt109 histone acetyltransferase inhibition; Q5AAJ8; purified Rtt109/Vps75, ThioGlo CoA-SH fluorescence, 4 h; inhibition, % at 34.9 µM; actives 0.16% (n = 330,000);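 active = inhibition of at least 50% in every replicate; inconclusive = best replicate reaches 50% inhibition but some replicates fall short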
Target sequence (Q5AAJ8 whole entry, looked up): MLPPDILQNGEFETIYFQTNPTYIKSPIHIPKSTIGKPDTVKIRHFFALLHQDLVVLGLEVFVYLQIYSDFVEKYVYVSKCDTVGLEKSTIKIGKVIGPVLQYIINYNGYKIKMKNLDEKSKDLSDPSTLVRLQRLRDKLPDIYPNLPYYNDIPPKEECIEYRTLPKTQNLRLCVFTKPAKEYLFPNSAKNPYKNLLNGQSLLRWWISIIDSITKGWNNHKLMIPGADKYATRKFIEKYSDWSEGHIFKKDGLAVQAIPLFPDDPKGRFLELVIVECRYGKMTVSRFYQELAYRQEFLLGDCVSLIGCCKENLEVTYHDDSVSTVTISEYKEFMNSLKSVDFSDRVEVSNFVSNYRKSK
esBAF inh – blocks esBAF chromatin remodeling in mouse ES cells; AID 602393; actives 2% (n = 350,000); Bmi1-luciferase knock-in reporter, 24 h; 100% = twice the neutral-well signal; reporter increase, % at 12.5 µM; in the data active = activation above about 40%; inconclusive = no clear call, values can overlap the other calls;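 note: a rise in the Bmi1 reporter signal indicates esBAF inhibition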
SMARCA2 act – increases SMARCA2 function in MMTV reporter cells | activation, % at 9.1 µM | MG213 cells, MMTV-luciferase reporter, dexamethasone, overnight | actives 1% (n = 370,000); in the data active = activation above about 7.8%
dFosB activator – mouse delta FosB homodimer activation; P13346; purified delta FosB, TAMRA-CDK5 oligo fluorescence polarization; percent of positive-control signal above neutral wells; activation, % at 25 µM; actives 0.99% (n = 340,000);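 active = mean activation above about 17%, with every replicate also reaching it, limit read from the data, passing the limit was not always enough; inconclusive = only one of the two conditions met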
Target sequence (P13346 whole entry, looked up): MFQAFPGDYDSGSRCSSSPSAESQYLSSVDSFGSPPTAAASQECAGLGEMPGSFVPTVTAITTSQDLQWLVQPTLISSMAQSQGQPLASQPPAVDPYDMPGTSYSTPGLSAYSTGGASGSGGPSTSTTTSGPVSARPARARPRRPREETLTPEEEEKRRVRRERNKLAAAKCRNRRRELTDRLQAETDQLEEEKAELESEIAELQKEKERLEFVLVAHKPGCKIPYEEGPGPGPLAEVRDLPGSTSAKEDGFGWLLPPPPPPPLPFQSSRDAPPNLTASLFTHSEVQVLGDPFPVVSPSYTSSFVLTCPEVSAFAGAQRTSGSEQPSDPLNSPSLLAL
Large screens that a line does not name were inactive. Only some compounds are listed: those with a hit (about 3.2% of all), similar ones and a draw of the others.

COc1ccc(NC(=O)N2CCc3ccccc3C2)cc1	none
COc1cccc(C(=O)O/N=C(\N)c2ccc([N+](=O)[O-])cc2)c1	esBAF inh 55
CCNC(=O)Nc1ccc2c(c1)C(=O)N(C)[C@@H]1CC[C@@H](CC(=O)N[C@H](C)c3ccccc3)O[C@H]1CO2	none (no result: DYRK1A inh, CDK5 inh, Rtt109 HAT inh, SMARCA2 act, dFosB activator)
COc1ccc2oc(C(=O)N3CCCc4ccccc43)c(C)c2c1	esBAF inh 75
CC(=O)N(C)C[C@H]1Oc2ncc(C#Cc3ccccc3F)cc2C(=O)N([C@H](C)CO)C[C@@H]1C	none (no result: DYRK1A inh, CDK5 inh, Rtt109 HAT inh, SMARCA2 act, dFosB activator)
COc1ccc2c(c1)C1=NN(/C(C)=C/C(C)=O)C(c3ccc(F)cc3)C1CC2 (stereo unspecified)	none (no result: esBAF inh)
Cc1cccc(C(=O)O/N=C(\N)c2ccc(Br)cc2)c1	none (no result: esBAF inh)
O=S(=O)(Nc1cccc(-c2ccc(N3CCCCCC3)nn2)c1)c1ccc(F)cc1	esBAF inh 56
COc1ccc(/C(N)=N/OC(=O)c2cccc([N+](=O)[O-])c2)cc1	esBAF inh 64
O=C(NCCC1CCCC1)c1cccs1	esBAF inh 50 (no result: DYRK1A inh)
CC[n+]1c(C)sc2c(C)cc(C)cc21	Rtt109 HAT inh 114.1 (no result: esBAF inh)
O=C(C[C@H]1CC[C@@H]2[C@H](COC[C@@H](O)CN2Cc2nccs2)O1)NCc1ccc(-c2ccccc2)cc1	none (no result: DYRK1A inh, CDK5 inh, Rtt109 HAT inh, SMARCA2 act, dFosB activator)
COc1cccc(CSc2nc3ccccc3[nH]2)c1	esBAF inh 54
CC(C)CCNC(=O)C1CC(c2cccc([N+](=O)[O-])c2)=NO1 (stereo unspecified)	none
CC(C)NC(=O)Nc1cccc2c1O[C@H](CN(C)S(=O)(=O)c1ccccc1)[C@H](C)CN([C@@H](C)CO)C2=O	none (no result: DYRK1A inh, CDK5 inh, Rtt109 HAT inh, SMARCA2 act, dFosB activator)
Cc1ccc(CNC(=O)Nc2ccc(C)cc2)cc1	none
CCCSc1nc2c(cnn2-c2ccccc2)c(=O)[nH]1	none
COc1ccc(CN(C)C[C@@H]2OCCCC[C@@H](C)Oc3ccc(NS(=O)(=O)c4ccccc4)cc3C(=O)N([C@H](C)CO)C[C@H]2C)cc1	none (no result: DYRK1A inh, CDK5 inh, Rtt109 HAT inh, SMARCA2 act, dFosB activator)
CC1(C)Cc2ccccc2C(CSc2ccccc2C(=O)O)=N1	none
C=CCOC(=O)C1=C(C)OC(N)=C(C#N)C1c1ccc2c(c1)OCO2 (stereo unspecified)	none
Cc1ccccc1OCc1nc2c3cnn(C)c3ncn2n1	esBAF inh 66
CCn1nc(C)c(NC(=O)/C=C/c2ccc(OC)c(COc3ccc(Cl)cc3Br)c2)c1C	dFosB activator 207.2 (no result: Rtt109 HAT inh)
O=C(Nc1ccc(Cl)cc1)N1CCc2ccccc2C1	esBAF inh 47.8
CCN(CC)CCNC(=S)Nc1ccc2nc(N3CCN(CC)CC3)cc(C)c2c1	dFosB activator 18.4
COCC(=O)Nc1ccc2c(c1)C(=O)N(C)C[C@H](OC)[C@@H](C)CN(C(=O)c1ccccc1F)[C@@H](C)CO2	none (no result: DYRK1A inh, CDK5 inh, Rtt109 HAT inh, SMARCA2 act, dFosB activator)
O=C1C(=O)c2c(C(=O)c3ccccc3)coc2-c2ccccc21	esBAF inh 66.8
COc1ccc(S(=O)(=O)N(C)C[C@@H]2Oc3c(NC(=O)Nc4ccc(C(F)(F)F)cc4)cccc3C(=O)N([C@H](C)CO)C[C@@H]2C)cc1	none (no result: DYRK1A inh, CDK5 inh, Rtt109 HAT inh, SMARCA2 act, dFosB activator)
O=C(NCCc1ccc(F)cc1)c1cccs1	esBAF inh 65
CC(C)c1c(O)cc(-c2ccncc2)n(-c2ccc(Cl)cc2)c1=O	SMARCA2 act 14.1 (no result: DYRK1A inh, esBAF inh)
CN1c2ccsc2/C(=N/NC(=O)c2c(F)cccc2F)CS1(=O)=O	none
CO[C@@H]1CN(C)C(=O)c2ccc(NS(C)(=O)=O)cc2OC[C@H](C)N(CC2CCOCC2)C[C@@H]1C	none (no result: DYRK1A inh, CDK5 inh, Rtt109 HAT inh, SMARCA2 act, dFosB activator)
O=S(=O)(c1ccc(F)cc1)N1C[C@H]2[C@@H](c3ccccc31)[C@@H](CO)N2Cc1ccccc1Cl	none (no result: DYRK1A inh, CDK5 inh, Rtt109 HAT inh, SMARCA2 act, dFosB activator)
O=C(NCCO)c1ccc2c3n(nc2c1)-c1ccc(Cl)cc1CO3	esBAF inh 68
Cc1c(Cl)cccc1NC(=O)CSC(C)c1nc2ccccc2c(=O)[nH]1 (stereo unspecified)	dFosB activator 41.1
CCOC(=O)C(c1nc2ccccc2[nH]1)n1c(-c2ccccn2)nc2ccccc21 (stereo unspecified)	esBAF inh 49 (no result: DYRK1A inh, CDK5 inh, Rtt109 HAT inh, dFosB activator)
O=C(Cc1ccccc1)Nc1ccc(NC(=O)c2ccccc2)nc1	esBAF inh 56.1
C[C@H]1CN([C@@H](C)CO)C(=O)c2c(c3ccccc3n2C)-c2ccccc2CO[C@H]1CN(C)Cc1ccc(C(=O)O)cc1	none (no result: DYRK1A inh, CDK5 inh, Rtt109 HAT inh, SMARCA2 act, dFosB activator)
COc1ccc(N=CC2=C(O)CC(C)(C)CC2=O)cc1	esBAF inh 49.4
Cc1ccccc1C1=NC(c2ccc(F)cc2F)ON1 (stereo unspecified)	esBAF inh 47.7
O=C(NCc1ccc2c(c1)OCO2)c1cc2n(n1)C(C(F)(F)F)CC(c1ccc3c(c1)OCO3)N2 (stereo unspecified)	dFosB activator 21.1
S=C(NCC1CCCO1)Nc1ccc(Cl)cc1Cl (stereo unspecified)	esBAF inh 49
Cc1cccc(NC(=O)CN2C(=O)COc3ccc(Cl)cc32)c1	none
Cc1ccc([N+](=O)[O-])cc1S(=O)(=O)Nc1cccc(-c2ccc(N3CCCC3)nn2)c1	none
C[C@@H]1CN([C@@H](C)CO)C(=O)c2cc(NS(=O)(=O)c3cn(C)cn3)ccc2O[C@@H]1CN(C)S(=O)(=O)c1cccs1	none (no result: DYRK1A inh, CDK5 inh, Rtt109 HAT inh, SMARCA2 act, dFosB activator)
Cc1ccc(/C=C/C(=O)NCc2cccs2)cc1	esBAF inh 46
Cc1noc(C)c1NC(=O)N(C)C[C@@H]1Oc2ccc(NC(=O)Nc3cccc4ccccc34)cc2CC(=O)N([C@@H](C)CO)C[C@@H]1C	none (no result: DYRK1A inh, CDK5 inh, Rtt109 HAT inh, SMARCA2 act, dFosB activator)
CN1C(=O)c2cc(NC(=O)Cc3ccccc3)ccc2OC[C@H]2O[C@H](CC(=O)O)CC[C@@H]21	none (no result: DYRK1A inh, CDK5 inh, Rtt109 HAT inh, SMARCA2 act, dFosB activator)
Cn1c(C(=O)NCCC2=CCCCC2)cc2c(=O)n3ccccc3nc21	esBAF inh 44
N#C/C(=C\c1c[nH]c2ccccc12)C(N)=O	none (no result: esBAF inh)
CN(C)c1cccc(C(=O)NCC(c2ccco2)N(C)C)c1 (stereo unspecified)	esBAF inh 40
COc1ccc(NC(=O)N(C)C[C@@H]2Oc3ccc(NS(=O)(=O)c4ccc(OC)cc4)cc3CC(=O)N([C@H](C)CO)C[C@@H]2C)cc1	none (no result: DYRK1A inh, CDK5 inh, Rtt109 HAT inh, SMARCA2 act, dFosB activator)

Compound activity as filed in PubChem BioAssay.
